Bioassay records (PubChem)
Shown are actives, neighbours in structure and some others; about 2.8% of the full set was active somewhere.
Six1-Eya2 blk: Six1/Eya2 interaction inhibition; Q15475+O00167; AlphaScreen GST-Six1/His-Eya2 binding, biochemical; hits give low values; activity change, % (concentration not given with the values); 360,000 compounds, 0.56% hits; in the data active = activity change below about -65%; inconclusive = mostly about -30% to -63%; also: % is scaled to controls: 0 for no effect and ±100 for the full control effect
Target sequence (O00167 whole entry, looked up): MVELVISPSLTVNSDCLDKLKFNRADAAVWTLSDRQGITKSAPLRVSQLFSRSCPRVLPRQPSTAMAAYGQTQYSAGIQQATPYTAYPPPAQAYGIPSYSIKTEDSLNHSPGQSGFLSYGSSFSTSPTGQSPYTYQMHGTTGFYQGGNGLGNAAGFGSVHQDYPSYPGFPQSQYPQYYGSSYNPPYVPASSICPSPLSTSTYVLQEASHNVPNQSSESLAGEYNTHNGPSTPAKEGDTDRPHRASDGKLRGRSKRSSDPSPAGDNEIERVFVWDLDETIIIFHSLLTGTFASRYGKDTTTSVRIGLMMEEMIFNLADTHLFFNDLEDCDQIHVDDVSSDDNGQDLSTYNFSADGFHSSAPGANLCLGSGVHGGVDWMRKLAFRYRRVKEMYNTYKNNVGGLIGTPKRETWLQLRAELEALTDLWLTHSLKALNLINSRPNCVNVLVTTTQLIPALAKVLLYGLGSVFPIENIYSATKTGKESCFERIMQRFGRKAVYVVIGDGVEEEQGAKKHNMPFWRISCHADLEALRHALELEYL
Target sequence (Q15475 whole entry, looked up): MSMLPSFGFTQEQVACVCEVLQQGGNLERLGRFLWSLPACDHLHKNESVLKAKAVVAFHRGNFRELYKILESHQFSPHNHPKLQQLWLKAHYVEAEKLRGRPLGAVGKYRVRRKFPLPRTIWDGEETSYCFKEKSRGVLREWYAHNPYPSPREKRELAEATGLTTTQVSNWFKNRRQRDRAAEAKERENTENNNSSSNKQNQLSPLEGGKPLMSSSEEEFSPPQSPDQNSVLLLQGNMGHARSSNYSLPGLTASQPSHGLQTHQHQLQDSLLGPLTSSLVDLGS
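GST-Six1 + His-Eya2 (5X stock: 250/500 nM); Tris pH 8.0, 300 mM NaCl, 0.05% BSA, 0.02% Tween 20; GSH donor/Ni acceptor beads; 1 h 37 °C dark; AlphaScreen readout.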
ATXN viability: viability counter-screen for ATXN expression inhibitors. Potency, µM (highest dose often 56.7 µM), usual class: cytotoxic. 400,000 compounds, 0.49% hits. S2 cells (HEK-293 line with an ATXN2-luciferase reporter) viability, CellTiter-Fluor protease fluorescence, 24 h. AID 651635; also: potency is read from the fitted curve at half-maximal effect; nearly all actives have a fitted effect of over 40% in size
ATXN2 expr inh: inhibitors of ATXN2 expression. HEK-293 ATXN2-luciferase reporter, luminescence, 24 h. 360,000 compounds, 0.72% hits. AID 1745845. Potency, µM (top dose mostly 57 µM), inactives show top-dose activity change, negative = inhibition, usual class: inhibitors; also: potency is read from the fitted curve at half-maximal effect; % is scaled to controls: 0 for no effect and ±100 for the full control effect; nearly all actives have a fitted effect of over 55% in size
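qHTS (up to 57 uM final) was run with 24 h compound exposure of reporter cells at 37 °C. Each well was multiplexed: SteadyGlo luminescence measured ATXN2-luciferase expression after a fluorogenic Gly-Phe-AFC viability readout (25 uM final).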
TGFb SMAD3 inh: TGF-b pathway inhibition | HepG2 CAGA-GFP TGF-b/SMAD3 reporter, GFP fluorescence, 18 h; TGF-beta stimulated, 500 pg/mL final | Potency, µM (highest dose often 46.1 µM), inactives show top-dose activity, negative = inhibition, usual class: inhibitors | 410,000 compounds, 1.2% hits; also: potency is read from the fitted curve at half-maximal effect; % is scaled to controls: 0 for no effect and ±100 for the full control effect; nearly all actives have a fitted effect of over 65% in size
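HEPG2 CAGA-GFP cells (1000/well, DMEM with 1% FBS) were pre-incubated 2 h at 37 degrees C, given compound by pin tool, then stimulated with TGF-beta at 500 pg/mL final for 18 h before per-cell GFP fluorescence imaging.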
CtBP-E1A blk: CtBP/E1A binding inhibition. 340,000 compounds, 0.49% hits. activity change, % (no concentration beside the values). AlphaScreen GST-E1A/His-CtBP binding, 1536-well; hits give low values. AID 651724; in the data active = activity change below about -65%; inconclusive = mostly about -30% to -63%; also: % is scaled to controls: 0 for no effect and ±100 for the full control effect
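AlphaScreen with 125 nM GST-E1A and 125 nM His-CtBP (5X stocks) in Tris pH 8.0, 300 mM NaCl, BSA, Tween 20, TCEP. Compounds preincubated 2 h at 37 deg C, then glutathione donor/nickel acceptor beads added for 1 h at 37 deg C in dark.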
HepG2 tox-1: counter-screen for TGF-b inhibitors: cytotoxicity in HepG2 cells; 410,000 compounds, 0.76% hits; HepG2 CAGA-GFP viability, ATP luminescence, 18 h; Potency, µM (series often up to 46.1 µM), inactives show at the top dose activity change, negative = cytotoxicity, most hits filed as cytotoxic; also: potency is read from the fitted curve at half-maximal effect
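CellTiter-Glo luminescence gave cytotoxicity after 18 hours at 37 degrees C. The cells were HepG2 CAGA-GFP in 1% FBS DMEM, stimulated with 500 pg/mL TGF-beta after compound addition. %Activity was normalised to no-cell wells (complete cell-killing) and DMSO (no toxicity), and curves were fitted and classified.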
TGFb CAGA inh: TGF-b pathway inhibition, cherry-pick retest; shares compounds with TGFb SMAD3 inh; HepG2 CAGA-GFP TGF-b reporter, GFP fluorescence, 18 h; cells stimulated with TGF-beta, 500 pg/mL; Potency, µM (series often up to 46.1 µM), inactives show at the top dose activity, negative = inhibition, hits mostly inhibitors; 1,600 compounds, 63% hits; AID 720534; also: potency is read from the fitted curve at half-maximal effect; % is scaled to controls: 0 for no effect and ±100 for the full control effect; nearly all actives have a fitted effect of over 65% in size
HepG2 tox-2: HepG2 cytotoxicity, TGF-b inhibitor counterscreen; shares compounds with TGFb SMAD3 inh; HepG2 CAGA-GFP viability, ATP luminescence, 18 h; cells stimulated with TGF-beta, 500 pg/mL; Potency, µM (doses to about 46.1 µM), without a hit: at the top dose activity, negative = cytotoxicity, actives largely listed as inhibitors; 1,600 compounds, 27% hits; AID 720535; also: potency is read from the fitted curve at half-maximal effect; % is scaled to controls: 0 for no effect and ±100 for the full control effect; nearly all actives have a fitted effect of over 70% in size
CCL64 TGFb inh: TGF-b inhibition, CCL64 orthogonal assay; shares compounds with TGFb SMAD3 inh; 1,600 compounds, 41% hits; CCL64 CAGA-GFP reporter, TGF-b stimulated, GFP fluorescence, 18 h; Potency, µM (highest dose often 46.1 µM), inactives show top-dose activity, negative = inhibition, hits mostly inhibitors; AID 720536; also: potency is read from the fitted curve at half-maximal effect; nearly all actives have a fitted effect of over 65% in size
COP TGFb inh: validation of TGF-b inhibitors in HepG2 COP promoter reporter. shares compounds with TGFb SMAD3 inh. HepG2 COP-GFP TGF-b reporter, GFP fluorescence, 18 h; cells stimulated by added recombinant TGF-beta. Potency, µM (top dose mostly 46.1 µM), for the others: at the top dose activity, negative = inhibition, most hits filed as inhibitors. 1,600 compounds, 3% hits. AID 720537; also: potency is read from the fitted curve at half-maximal effect; nearly all actives have a fitted effect of over 70% in size
* hit, by the source's call; i = inactive; ? = inconclusive; / = no result shown. Unless noted, calls follow the shape of the dose curve; as a rule, active = well fitted curve in the direction sought with a large enough effect; inconclusive = small, poorly fitted or top-dose-only effect, or another doubt; inactive = no such curve, though single readings can be large; an effect the other way counts as inactive or inconclusive.

SMILES	Six1-Eya2 blk	ATXN viability	ATXN2 expr inh	TGFb SMAD3 inh	CtBP-E1A blk	HepG2 tox-1	TGFb CAGA inh	HepG2 tox-2	CCL64 TGFb inh	COP TGFb inh
CN(Cc1cnc2nc(N)nc(N)c2n1)c1ccc(C(=O)NC(CCC(=O)O)C(=O)O)c2ccccc12 (stereo not drawn)	?	i	?	-21%	-27	-61%	/	/	/	/
CN(C)C(=O)c1cccc(-c2cc(NC=O)c3ncc(-c4ccc(F)cc4)n3c2)c1	?	i	0%	8.9µM*	?	-15%	5.2µM*	-13%	?	17%
CCSc1nn(CC(=O)Nc2ccc(C(=O)OC)cc2)c(N)c1S(=O)(=O)c1ccc(C)cc1	/	?	-36%	?	/	-13%	/	/	/	/
c1ccc2nc(-c3ccncc3)ccc2c1	-1	i	46%	-19%	1	3%	/	/	/	/
Cc1ccc(NC(=O)c2cc3c(s2)CCCC3)cc1S(=O)(=O)Nc1ccccc1Cl	-15	i	-22%	10µM*	-12	-8%	10µM*	?	?	56%
O=C(Nc1nnc(SCc2ccc(F)cc2)s1)c1ccccn1	-90*	?	?	1.6µM*	-95*	-32%	?	?	18µM*	55%
Cc1ccccc1OCc1nc2ccccc2c(=O)n1/N=C/c1cn[nH]c1-c1ccccc1	-12	?	?	?	14	-44%	/	/	/	/
CCc1cccc2c(C(O)c3c[nH]c4ccccc34)c[nH]c12 (stereo not drawn)	/	/	/	?	/	-80%	/	/	/	/
CC(C)c1ccccc1NC(=O)Cn1c(/C=C/c2ccccc2)nc2ccccc21	5	?	-15%	10µM*	7	13µM*	-24%	?	?	-10%
CCOc1nc(N=C(N)N)nc2c(C)cccc12	?	?	?	7.9µM*	-28	-22%	16µM*	?	7%	27%
CCSc1ccc([C@@H]2[C@@H]3C(=O)N(CC)C(=O)[C@@H]3[C@]3(C(=O)OC)CCCN23)cc1	4	i	8%	?	-4	-21%	?	4%	-11%	0%
O=C(NCCc1nnc2n1CCN(Cc1ccsc1)CC2)c1ccc(F)cc1	/	i	/	/	/	/	/	/	/	/
COc1ccc(C(=O)/C=C2/C(=O)Nc3ccccc32)cc1OC	7	?	/	-2%	/	-15%	/	/	/	/
Cc1cc(Cl)ccc1C(O)c1ncc(-c2ccc3ccccc3c2)[nH]1 (stereo not drawn)	-19	?	5%	?	-16	-70%	/	/	/	/
Cc1[nH]c2c(F)cccc2c1CC(=O)NCCN1Cc2ccccc2OC(C)C1 (stereo not drawn)	/	i	/	/	/	/	/	/	/	/
CC(C)N1CCN(Cc2ccc(OCc3ccccc3)cc2)CC1CCO (stereo not drawn)	-20	i	/	-24%	/	2µM*	/	/	/	/
CCOc1cc(CNc2ccccc2)cc(Br)c1OCc1ccc(F)cc1	3	i	-1%	-6%	20	-1%	/	/	/	/
CC(=NNC(=S)N1CCCCC1)c1ccccn1	-87*	?	/	0.63µM*	-16	-70%	1.3µM*	?	0.65µM*	-7%
COc1ccccc1-n1cc(C(=O)NCCN2Cc3ccccc3OC(c3ccsc3)C2)cn1 (stereo not drawn)	/	i	/	/	/	/	/	/	/	/
COc1ccc(C[C@@H]2OC3(C=CC(=O)C=C3)O[C@H]2Cc2ccc(OC)cc2)cc1	-28	/	?	2.8µM*	2	11µM*	2.3µM*	2.6µM*	0.82µM*	?
Cc1cccc(C)c1N(CC(O)Cn1c2ccccc2c2ccccc21)S(C)(=O)=O (stereo not drawn)	-2	?	?	10µM*	0	-69%	23µM*	?	23µM*	63%
CC(C)CCN1C(Nc2ccccc2)=NC[C@@H]1CC(C)C	-2	i	-11%	-17%	2	-18%	/	/	/	/
Cc1cccc(C)c1NC(=O)CCCSc1nnc(-c2ccc(F)cc2)n1-c1ccccc1	6	i	-5%	7.9µM*	-5	-37%	?	-25%	?	18%
CCCc1cc(=O)n2[nH]cc(-c3ccc(Cl)cc3)c2n1	1	?	10µM*	5µM*	0	11µM*	26µM*	?	12µM*	87%
COc1cccc(CN2CCC2(C)C(=O)Nc2cccc3cccnc23)c1F (stereo not drawn)	5	?	?	10µM*	-24	-44%	?	-12%	?	15%
NC(=O)NC1N=C([O][Al])NC1=O (stereo not drawn)	/	i	-12%	/	/	/	/	/	/	/
Cc1ccnc2nc(C(=O)NCc3ccccc3)nn12	8	i	17%	4%	-5	3%	/	/	/	/
Cc1cc(C(=O)Nc2ccccc2-c2nc(CNC(=O)C3(C)CCCCC3)c(C)o2)c(C)o1	/	i	/	/	/	/	/	/	/	/
